# pAkt inh: blocks phosphorylation of Akt | Neuro2A IGF-stimulated pAkt S473 HTRF, 20 min; hits give low values | activity change, % for hits at 50 µM | 360,000 tested, 0.32% active; in the data active = activity change below about -80%; inconclusive = mostly about -51% to -80%; also: % is scaled to controls: 0 for no effect and ±100 for the full control effect
#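 Single-point screen (50 µM final compound) in Neuro2A cells stimulated 20 min with 6 nM IGF at 37 deg C. After lysis, Ser473-phosphorylated Akt read by HTRF (ex 330 nm, em 615/665 nm) as the 665/615 ratio.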
# D3 ag: activates the human D3 dopamine receptor; max activation, %; 410,000 tested, 0.58% active; D3R DiscoveRx beta-arrestin cells, luminescence, 90 min; P35462; in the data active = max activation above about 30%; also: 0% is about no effect
#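 Agonist mode: compounds and dopamine controls were applied to plated cells for 90 min at 37 degrees C after an overnight attachment at 1500 cells/well. Luminescent read-out followed 30 - 60 minutes at room temperature with DiscoveRx detection reagent.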
# LDHA block: inhibitors of human lactate dehydrogenase A | activity change, % (values are at about 110 or 230 µM) | P00338 | 480,000 tested, 0.15% active | purified LDHA, NADH/diaphorase-resazurin fluorescence; hits give low values; in the data active = activity change below about -30%; inconclusive = mostly about -25% to -30%;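 also: plate controls were DMSO wells for no effect and wells without enzyme for full effect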
#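 Enzyme activity of human lactate dehydrogenase 5 (2 nM; 0.06 mM NADH, 0.2 mM pyruvate, 5 min, RT) is measured via a resazurin/diaphorase fluorescence readout of residual NADH.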
# D3 antag: blocks the human D3 dopamine receptor; max response, negative = inhibition, %; 360,000 tested, 2.5% active; P35462; D3R cells, DiscoveRx beta-arrestin luminescence, antagonist mode; hits give low values; in the data active = max response below about -50%; inconclusive = no clear call, values can overlap the other calls; also: % is scaled to controls: 0 for no effect and ±100 for the full control effect
#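 Cells expressing the human receptor were seeded at 1500 cells/well, incubated overnight at 37 degrees C in 5% CO2, then exposed to library compounds with dopamine controls for 90 minutes at 37 degrees C before luminescent detection.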
# PI4K2A block: inhibitors of human PI4K2A; 420,000 tested, 0.13% active; purified PI4K2A, ADP-Glo luminescence, 1 h; hits give low values; AID 1346378; activity change, negative = inhibition, % at 76.9 µM; Q9BTU6; in the data active = activity change below about -50%; inconclusive = mostly about -30% to -49%;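 also: -100% = wells without enzyme as full effect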
# Target sequence (Q9BTU6 whole entry, looked up): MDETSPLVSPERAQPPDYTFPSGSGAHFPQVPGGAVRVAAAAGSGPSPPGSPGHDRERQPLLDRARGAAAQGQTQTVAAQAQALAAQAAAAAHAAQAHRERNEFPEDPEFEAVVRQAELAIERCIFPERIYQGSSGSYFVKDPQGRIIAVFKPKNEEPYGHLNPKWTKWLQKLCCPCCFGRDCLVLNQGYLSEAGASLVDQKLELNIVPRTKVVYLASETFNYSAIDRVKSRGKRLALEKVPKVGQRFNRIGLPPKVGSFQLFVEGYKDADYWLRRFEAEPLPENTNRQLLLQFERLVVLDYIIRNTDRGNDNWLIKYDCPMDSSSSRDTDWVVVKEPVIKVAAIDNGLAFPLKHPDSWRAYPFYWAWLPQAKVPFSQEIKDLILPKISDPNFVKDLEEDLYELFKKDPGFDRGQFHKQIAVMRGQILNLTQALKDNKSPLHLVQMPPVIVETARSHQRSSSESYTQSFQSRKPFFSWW
#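 Compounds are screened against recombinant PI4K2A using PI as substrate and ATP, the latter dispensed at 300 microM. Reactions run one hour at ambient temperature before ADP-Glo detection; full inhibition defined by wells lacking enzyme.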
# RGS4 inh: blocks human RGS4-accelerated GTP hydrolysis. Transcreener GDP fluorescence polarization, RGS4-accelerated GTP hydrolysis. Potency, µM (series often up to 114 µM), for inactives: top-dose activity change, negative = inhibition, most hits filed as inhibitors. 390,000 tested, 0.039% active; active = well fitted inhibition curve with a large enough effect; inconclusive = small, poorly fitted or top-dose-only effect; inactive = no such curve, though single readings can be large or run the other way; also: potency is read from the fitted curve at half-maximal effect; % is scaled to controls: 0 for no effect and ±100 for the full control effect; nearly all actives have a fitted effect of over 75% in size
#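 MLSMR compounds (23 nl, pin-transferred) preincubated 10 min at room temperature with a 500nM (2x) first reagent, then RGS4 at 900nM (2x) plus Transcreener GDP mix added; fluorescence polarization (620/688 nm) read before and after 90 min at 30 °C.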
# * = called active by the depositor; i = inactive; ? = inconclusive; . = no result shown; ! = not active in a repeat; [ ] = dose if it differs, or a comment. Shown are actives, neighbours in structure and some others; about 2.8% of the full set was active somewhere.
SMILES,pAkt inh,D3 ag,LDHA block,D3 antag,PI4K2A block,RGS4 inh
CCOC(=O)c1cnc2ccc(OCC)cc2c1Nc1ccccc1OC,.,.,1,.,.,.
O=C(NCCC(=O)N1CCN(c2ncccn2)CC1)c1ccc(Br)cc1,.,.,-32*,.,.,.
OC(COc1c(F)cc(Br)cc1F)CN1CCc2ccccc2C1 (centres undefined),i,-21,1,-111*,-1,5%
COc1ccccc1C(=O)N1CCC(N2CCN(c3ccccc3)CC2)CC1,i,53*,-23,-19,0,0%
CC(=O)Nc1ccccc1NC(=O)C/C(C)=N/NC(=O)c1ccc([N+](=O)[O-])c(Cl)c1,i,-6,1,-58*,-4,-7%
CC1CN(CCCOc2ccc([N+](=O)[O-])cc2)CC(C)O1 (centres undefined),i,-7,-21,-15,5,24%
O=c1c2ccccc2sn1-c1ccc(F)cc1,i,-23,-31*,-54*,-14,-136%
CCn1c(C(=O)NCc2ccccc2C)cc2oc3ccccc3c21,.,49*,-4,.,2,-3%
Cc1cc(C)c(NS(=O)(=O)c2cccc(C(F)(F)F)c2)c(C)c1,.,.,4,.,.,.
OCCN1CCN(c2nc(NCc3ccco3)c3ccccc3n2)CC1,i,-20,-10,-82*,0,12%
CC(=O)Nc1ccc(NC(=O)COc2c(C)cc(Br)cc2C)cc1,i,-1,-4,-3,-3,10%
N#Cc1cc2c(nc1SCc1ccc(Cl)cc1)CCCC2,i,1,2,-64*,1,-6%
Nc1ccc(C(=O)OCc2nc3ccccc3s2)cc1,i,-5,-1,-51*,-1,12%
O=C(NC1CCCC1)C1c2ccccc2OCC(=O)N1Cc1ccccn1 (centres undefined),i,-16,1,-58*,-1,.
CCOC(=O)c1cc(-c2ccc3c(c2)OCO3)nc2onc(C)c12,-117%*,1,-6,14,1,8%
CCc1nc(C)ccc1OCC(=O)NCCCN(C)C,i,-1,-33*,?,-10,-18%
c1cncc(-c2nnc(-c3ccco3)o2)c1,.,2,-2,-108*,5,9%
Cc1ccc(NC(=S)NN)cc1,.,.,-10,.,.,.
CC(=O)Nc1cc(OC(C)=O)c2nonc2c1OC(C)=O,.,-10,46,?,-53*,-53%
CCCN(CCC)C(=S)NC(=O)c1ccc(Cl)cc1Cl,i,2,1,-182*,3,-43%
Cc1c(C#N)c(N)nc2c3c(sc12)NC(=O)CC3c1ccccc1 (centres undefined),i,13,-31*!,1,-1,9%
CCCCN(CCCC)C(=S)N/N=C/c1c(C)[nH]n(-c2ccccc2)c1=O,i,-41,0,-104*,7,-33%
CSCCC(NC(=O)c1cccc(S(=O)(=O)N2CCOCC2)c1)C(=O)Nc1ccc(F)cc1 (centres undefined),i,-10,0,-24,-4,-17%
CC(C)C[C@H]1CN(CCCC[C@H]2CNC(=O)C(=O)N2CCc2ccccc2)C(=O)C(=O)N1Cc1ccccc1,i,-3,-1,-18,4,.
CCCC(C(=O)NCc1coc(-c2cccs2)n1)c1ccccc1 (centres undefined),.,.,4,.,.,.
SMILES,pAkt inh,D3 ag,LDHA block,D3 antag,PI4K2A block,RGS4 inh
Fc1ccc(-n2cc(CNCCc3ccncc3)c(-c3ccccc3Cl)n2)cc1,i,-11,-3,-1,10,-5%
N#CC1=C(SCC(=O)c2ccc(Br)cc2)NC2=C(C(=O)CCC2)C1c1ccco1 (centres undefined),i,1,-5,-59*,-1,-38%
COc1ccc(-c2nc3c(C#N)c[nH]n3c2NC2CCCC2)cc1,.,50*,-3,.,-1,11%
O=C(COC(=O)C1CC2C=CC1C2)Nc1cccc(S(=O)(=O)N2CCCCC2)c1 (centres undefined),i,31*,0,7,-1,-9%
CCC(C)NCCCCOc1ccc(C)cc1[N+](=O)[O-] (centres undefined),.,-30,-17,-93*,8,3%
O=C(c1cnc2sccn2c1=O)N1CCCc2ccccc21,i,-5,5,-52*,-13,-4%
O=C(Cn1cc(COc2ccc(-n3cccc3)cc2)nn1)NS(=O)(=O)c1ccccc1C(F)(F)F,i,6,-5,-29,-19,.
O=C(CSc1ncc(-c2ccc(F)cc2)[nH]1)N1CCCCC1,i,-1,5,-59*,2,17%
CCOC(=O)C(=CNc1cccc(C)c1C)C(=O)OCC,i,39*,-1,40,-1,28%
CC(NC(=O)c1ccc(Br)o1)C12CC3CC(CC(C3)C1)C2 (centres undefined),.,.,-1,.,.,.
Cc1ccc(C(=O)c2c(C)oc3c2C(=O)C(=O)c2ccccc2-3)cc1,i,-16,31,13,-63*,?
O=C(c1cc2ccccc2oc1=O)N(Cc1ccccc1)Cc1ccc2c(c1)OCO2,-124%*,4,-5,8,0,19%
Cc1ccc(-c2nc(NCc3ccco3)c3ccccc3n2)cc1,i,0,-9,9,2,-16%
CC(=O)Nc1ccc2c(CN3CCCCC3)cc(=O)oc2c1,.,.,-2,.,.,.
COc1cccc(N=c2oc3cc(O)ccc3cc2C(=O)NCC2CCCO2)c1 (centres undefined),i,31*,0,14,1,-5%
Cc1sc2ncnc(N3CCC(C(=O)NNC(=O)COc4ccccc4F)CC3)c2c1C,i,34*,-1,10,-2,-4%
